TIM10 inh = inhibits growth of TIM10 yeast strain; 1.4% of 330,000 active; inhibition, % at 10 µM; AID 463195; S. cerevisiae TIM10 strain growth, BacTiter-Glo luminescence, 24 h;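 active = inhibition of 40% or more at the single tested concentration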;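 also: wild-type TIM10 isogenic control strain grown at permissive 25 °C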
tim10-1 inh = tim10-1 yeast growth inhibition | S. cerevisiae tim10-1 ts strain growth, BacTiter-Glo, 24 h | inhibition, % at 20 µM | 2.2% of 330,000 active | AID 463190;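 active = inhibition of at least 40%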;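 also: mutant grown at 25 °C; 0% = DMSO wells with yeast and 100% = wells holding no yeast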
NLRP3 yeast inh = NALP3 inhibition in yeast; 0.39% of 330,000 active; inhibition, % at 10 µM; Yeast reconstituted NLRP3/ASC/caspase-1, beta-gal luminescence, 24 h;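 active = inhibition of 50% or more; inactive = inhibition below 50%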;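 also: plate controls were induced DMSO wells for no effect and uninduced yeast grown without galactose for full effect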
tim23-1 inh = tim23-1 yeast growth inhibition; 1.3% of 330,000 active; S. cerevisiae tim23-1 growth, BacTiter-Glo luminescence, 24 h; inhibition, % at 20 µM;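 active = growth inhibition of the mutant yeast at or above 50%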;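 also: temperature-sensitive mutant grown at 25 °C; plate controls were DMSO-treated mutant yeast for no effect and medium wells lacking yeast for full effect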
SKKanGAS inh = inhibitors of SKKanGAS S. pyogenes growth in kanamycin (SK-promoter or general growth effect); 1.3% of 300,000 active; BacTiter-Glo, 6 h; inhibition, % at 7.5 µM;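 active = mean replicate score, as percent of positive control median, at least 50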;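 also: strain carries kanamycin resistance gene driven by streptokinase promoter and grows in 40 µg/ml kanamycin; loss of luminescence reflects streptokinase promoter inhibition or plain growth inhibition; 0% = median of DMSO wells and 100% = positive control at its reference dose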
tim23-1 conf = tim23-1 yeast growth inhibition, confirmed; shares compounds with tim23-1 inh; S. cerevisiae tim23-1 growth, BacTiter-Glo luminescence, 24 h; inhibition, % at 20 µM; 83% of 4,400 active;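 active = inhibition above about 39% in either of two replicate wells at 20 µM, limit read from the data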;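 also: temperature-sensitive tim23-1 mutant grown at 25 °C; 0% = DMSO wells with yeast and 100% = medium wells without yeast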
Active calls of the source: *; · = no result shown. Rows were chosen to be rich in hits. Some 4.6% of all compounds tested hit in one or more screens of this group.

SMILES	TIM10 inh	tim10-1 inh	NLRP3 yeast inh	tim23-1 inh	SKKanGAS inh	tim23-1 conf
CCCCCC1C(=O)C[C@@H]2CCN3C(=O)CCC[C@H]1[C@H]23 (some centres undefined)	-12	-8	·	21	·	·
COc1ccc(CNC(=O)CCC(=O)N2CCN(S(=O)(=O)c3cc([N+](=O)[O-])ccc3C)CC2)cc1	3	7	19	11	·	·
Cc1ccc(NCC(=O)N/N=C/c2cccc(Oc3ccccc3)c2)cc1	13	-9	17	7	27	·
CCN(C(=O)COC(=O)c1cc(Cl)ccc1OC)c1c(N)n(Cc2ccccc2)c(=O)[nH]c1=O	9	15	10	5	·	·
COc1ccc2c(c1)-c1nc(NC(=O)c3cccs3)sc1CC2	30	38	41	53*	39	48*
CCC(C)(C)NC(=O)CCn1c(-c2ccccc2)cc(C(C)=O)c1C	14	22	8	13	4	·
C[C@H](NC(=O)Cc1cccc2ccccc12)C(=O)N1CCOCC1	-1	10	9	10	·	·
CC(C)Cn1c(SCC(=O)Nc2cccnc2Cl)nnc1-c1ccco1	3	10	22	22	·	·
CCCCn1c(N)c(N(CCOC)C(=O)C2CCN(c3ncnc4sc(C)c(C)c34)CC2)c(=O)[nH]c1=O	6	14	4	53*	-1	47*
CCN(CC(=O)Nc1ccc(Cl)c(C(F)(F)F)c1)CC(=O)NC1CCS(=O)(=O)C1 (centres undefined)	-5	2	-9	5	1	·
O=C(NC(=S)Nc1ccccc1N1CCCC1)c1ccccc1[N+](=O)[O-]	·	·	·	·	6	·
CCN1C(=O)[C@H]2[C@@H](c3ccc(-c4ccc(OC)cc4)c(OC)c3)N3CCCC[C@@]3(C(=O)OC)[C@H]2C1=O	18	18	5	30	13	·
CCc1c(C)nc2cc(-c3ccc(OC)c(OC)c3)nn2c1NCC1CC1	14	33	24	69*	1	46*
Cc1ccc(O)c(CNc2cnc3ccccc3c2)c1	3	-6	35	57*	-2	42*
CCC(C)(C)NC(=O)C(c1ccc(C)o1)N(Cc1ccc2c(c1)OCO2)C(=O)c1snc(C(N)=O)c1N (centres undefined)	8	-14	24	4	16	·
O=C/C=C/c1c(-c2ccccc2)cc2oc3ccccc3cc1-2	36	39	1	50*	10	59*
CCOC(=O)COc1ccc(/C=C2/SC(=Nc3ccccc3)N(Cc3cccnc3)C2=O)cc1OC	1	8	12	18	28	·
COc1ccc(C2Nc3cccc4cccc(c34)N2)cc1Br	26	23	11	56*	-3	55*
COc1ccc(NC(=O)C(NC(C)=O)C(=O)Nc2ccc(F)cc2)cc1 (centres undefined)	-5	12	4	16	1	·
Cc1ccc(C(=O)N2CCSC2=S)cc1	15	30	-6	56*	-2	51*
OC(COc1cccc2ccccc12)CN1CCN(c2cccc(Cl)c2)CC1 (centres undefined)	-5	4	25	69*	52*	-37
CC(=O)c1ccccc1OC(=O)COc1ccc(Cl)cc1C	25	21	-4	54*	8	46*
Cc1cc(C(F)(F)F)c2sc(N)nc2n1	-17	-6	5	7	9	·
Fc1ccc(/C=N/n2c(C3CCCCC3)n[nH]c2=S)cc1	34	35	22	71*	1	32
CC1(c2ccccc2)CC(C)(C)N2C(=O)C(=O)c3cccc1c32 (centres undefined)	-4	38	3	61*	-2	56*
SMILES	TIM10 inh	tim10-1 inh	NLRP3 yeast inh	tim23-1 inh	SKKanGAS inh	tim23-1 conf
COc1ccc(CCN2CC(C(=O)Nc3nccs3)CC2=O)cc1OC (centres undefined)	3	5	-4	15	·	·
COc1ccc(C)cc1NC(=O)CCNS(=O)(=O)c1ccc2c(c1)CC(C)N2C(C)=O (centres undefined)	13	17	-6	4	2	·
COc1cccc(NCc2cc3c(C(C)(C)C)nn(-c4ccccc4)c3[nH]c2=O)c1	36	36	10	70*	14	59*
Cc1ccc(C(C)NC(=S)NC2CCCCC2)cc1C (centres undefined)	32	33	31	55*	3	22
Cc1ccc(S(=O)(=O)N2CCCCC2)cc1NS(=O)(=O)c1ccccc1F	4	11	12	16	·	·
C=CCNc1nc2ccccc2nc1NS(=O)(=O)c1ccc(Br)cc1	26	35	10	50*	21	54*
COc1cccc(CNC(=O)CCCc2c[nH]c3ccccc23)c1	1	5	6	14	-7	·
O=C(Nc1nc2c(F)cccc2s1)c1ccco1	22	32	37	55*	-1	54*

Screening results deposited in PubChem BioAssay by several laboratories.
